# TDP1 inh = inhibitors of human tyrosyl-DNA phosphodiesterase TDP1; recombinant TDP1, AlphaScreen DNA substrate cleavage; Potency, µM (series often up to 130 µM), without a hit: at the top dose activity change, negative = inhibition, actives largely listed as inhibitors; actives 0.28% (n = 350,000); AID 485290; also: % is scaled to controls: 0 for no effect and ±100 for the full control effect; nearly all actives have a fitted effect of over 40% in size
#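 Recombinant human Tdp1 (E. coli-expressed, 1 nM final) preincubated with compounds 15 min at room temperature, then 5'-biotin/3'-phosphotyrosine-FITC DNA substrate (15 nM final) added for 5 min. AlphaScreen beads (10 ug/ml final) added 10 min; cleavage lowers signal.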
# ClpP mod = qHTS Assay for Activators of ClpP. ATP-dependent Clp protease proteolytic subunit (Bacillus subtilis (strain 168)), P80244. purified B. subtilis ClpP, FRET peptide cleavage, 20 min. Potency, µM (highest dose often 57.5 µM), without a hit: top-dose activity change, negative = active. actives 1.9% (n = 340,000). AID 651965, 2013; active = well fitted falling curve with a large enough effect; inconclusive = small, poorly fitted or top-dose-only effect; inactive = no such curve, though single readings can be large or run the other way; also: the source files actives as falling curves though it sought activators and does not explain the sign; nearly all actives have a fitted effect of over 65% in size
# Target sequence (P80244 whole entry, looked up): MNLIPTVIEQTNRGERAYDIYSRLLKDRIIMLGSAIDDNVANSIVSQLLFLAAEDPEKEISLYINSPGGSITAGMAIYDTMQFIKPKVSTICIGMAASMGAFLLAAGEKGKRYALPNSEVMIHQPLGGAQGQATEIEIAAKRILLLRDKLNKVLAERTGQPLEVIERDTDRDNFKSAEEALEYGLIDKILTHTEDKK
#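 Buffer: 100 mM Tris/HCl pH8, 100 mM KCl, 0.05% low protease BSA, 2.5% glycerol, 0.01% Tween-20. ClpP 10 microg/mL final; 20 min RT; delta FRET normalized to ADEP and DMSO controls.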
# DT40 TDP1 no CPT = qHTS for Inhibitors of human tyrosyl-DNA phosphodiesterase 1 (TDP1): qHTS in cells in absence of CPT | DT40 Tdp1-/- hTDP1 cells, no CPT, ATP luminescence, 48 h | Potency, µM (series often up to 46.2 µM), for inactives: top-dose activity change, negative = growth inhibition, usual class: inhibitors | actives 15% (n = 420,000) | AID 686978, 2013; also: % is scaled to controls: 0 for no effect and ±100 for the full control effect; nearly all actives have a fitted effect of over 55% in size
#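 Growth of hTDP1-complemented DT40 Tdp1-knockout cells is measured by ATP luminescence after at least 48 hr compound exposure at 37 °C, with DMSO substituting for the 20 nM CPT used in the parallel screen.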
# DT40 TDP1 CPT = growth inhibition of DT40 Tdp1-/-;hTDP1 cells with camptothecin (screen for TDP1 inhibitors) | chicken DT40 Tdp1-/-;hTDP1 cells + 20 nM CPT, ATP luminescence, 48 h | Potency, µM (highest dose often 46.2 µM), for the others: at the top dose activity change, negative = growth inhibition, actives largely listed as inhibitors | actives 12% (n = 420,000) | AID 686979; also: % is scaled to controls: 0 for no effect and ±100 for the full control effect; nearly all actives have a fitted effect of over 55% in size
#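 Cell growth measured by CellTiter-Glo luminescence after a minimum 48 h, 37 C compound exposure with 20 nM CPT in Tdp1-knockout DT40 cells stably expressing hTDP1, seeded 400/well; qHTS titration format.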
# An asterisk follows results filed as active; ? = inconclusive; · = no result shown; [ ] = another dose, or the depositor's remark. Sampled rows, rich in hits. Any-hit rate of the full collection: about 17%. Unless noted, calls follow the shape of the dose curve; as a rule, active = well fitted curve in the direction sought with a large enough effect; inconclusive = small, poorly fitted or top-dose-only effect, or another doubt; inactive = no such curve, though single readings can be large; an effect the other way counts as inactive or inconclusive. Potency is read from the fitted curve at half-maximal effect.
SMILES,TDP1 inh,ClpP mod,DT40 TDP1 no CPT,DT40 TDP1 CPT
Cc1ccc(C[C@@H](NS(=O)(=O)c2ccc(C(=O)O)cc2)C(=O)O)cc1,16%,·,·,·
CN(C)CCNCCCNc1c2ccccc2nc2cccc([N+](=O)[O-])c12,·,2%,0.1µM*,0.052µM*
Cc1cccc(-n2c(O)c(C=Nc3cc(O)ccc3C)c3ccccc3c2=O)n1,-3%,-62%,?,21µM*
CSc1nc(N)nc(SCC(=O)Nc2ccc(Cl)cc2)c1C#N,3%,-7%,21µM*,?
Cc1nc2c(sc3nc4c(cc32)COC(C)(C)C4)c(=O)n1CC(=O)NCc1ccco1,-1%,-25%,4.1µM*,3.3µM*
CC1(C(=O)NS(=O)(=O)C2CC2)CCCN(C(=O)c2ccccc2C(F)(F)F)C1 (configuration not stated),·,1%,5.8µM*,6.5µM*
OC(c1ccccc1)c1nc(-c2ccc3c(c2)OCO3)cs1 (configuration not stated),·,-2%,-23%,-23%
COc1ccc(/C=N/NC(=O)c2nnn(-c3nonc3N)c2-c2cccc(OC)c2)cc1,2%,-8%,12%,-4%
CCO[C@H]1OC(C(=O)N2CCCCCCC2)=C[C@@H](C2CCCCC2)[C@@H]1CCCO,1%,0%,13µM*,26µM*
CCCCc1c(-c2ccc(OC)c(OC)c2)ncn1CCc1ccccc1OC,·,-29%,5.8µM*,5.8µM*
CCCC(=O)N1CCN(c2ccc(NC(=O)c3ccc(OCC)c([N+](=O)[O-])c3)cc2)CC1,-5%,-18%,-27%,-7%
Cn1c(Cc2ccccc2)nnc1SCC(=O)c1cccs1,4%,1%,-2%,-2%
Cc1ccc(CCNC(=O)CS(=O)Cc2nc(-c3ccccc3C)oc2C)cc1 (configuration not stated),2%,-7%,?,?
O=C(c1nnsc1S(=O)c1ccc(Cl)cc1)N1CCOCC1 (configuration not stated),5%,·,0.82µM*,0.46µM*
CCC12CN3CC(C)(CN(C1)C3c1ccccc1C)C2=O (configuration not stated),5%,-2%,-1%,-2%
COc1ccc(Cn2cc(CN(C)C3CN(Cc4cn(Cc5ccc(OC)cc5)nn4)S(=O)(=O)C3)nn2)cc1 (configuration not stated),·,0%,-30%,-4%
Cc1ccc(C)c(S(=O)(=O)N2CCC3(CC2)OCCN3S(=O)(=O)c2cccs2)c1,0%,·,?,?
COc1ccc(C(=O)N/C(=C\c2cn(C)c3ccccc23)C(=O)NCCCn2ccnc2)cc1OC,3%,·,0%,5%
COc1ccc(OC)c(N(CC(=O)NCc2ccccc2)S(=O)(=O)c2ccc(OC)c(OC)c2)c1,5%,2%,?,21µM*
CCn1cc(C(=O)Nc2ccc(C(C)C)cc2)c2cc(OC)c(OC)cc2c1=O,3%,1%,16µM*,?
CO[C@@H]1COC(=O)[C@H]2CCCN2C(=O)[C@@H](C)COC(=O)CCC[C@H]1C,7%[21 µM],·,·,·
CC(=O)c1c(OC(=O)c2ccccc2Br)ccc2c(C)cc(=O)oc12,-1%,323%,-25%,-25%
CN(CC(=O)Nc1cccc(C#N)c1)S(=O)(=O)c1cc2c(cc1Cl)NC(=O)CO2,3%,0%,?,-13%
O=c1[nH]c(=O)c2[nH]c(=S)n(-c3ccccc3)c2[nH]1,·,·,-5%,13%
CCN(CC)S(=O)(=O)c1cccc(NC(=O)COC(=O)c2[nH]c(C)c(C(C)=O)c2C)c1,·,-1%,1µM*,1.8µM*
SMILES,TDP1 inh,ClpP mod,DT40 TDP1 no CPT,DT40 TDP1 CPT
COc1ccc(NC(=O)C(NS(=O)(=O)c2cccc3nsnc23)C(C)C)cc1OC (configuration not stated),3%,-3%,-3%,-7%
CCOc1ccc(Oc2ccc(NS(=O)(=O)c3cc(C(=O)O)ccc3Cl)cc2)cc1,1%,3%,20%,-7%
CCn1cc(C(=O)OCC(=O)OC2CC(C)CCC2C(C)C)c(=O)c2ccc(C)nc21 (configuration not stated),3%,1%,?,18µM*
CCOC(=O)c1nnc(-c2ccc(C)cc2)nc1Oc1ccccc1Cl,6%,-2%,?,?
CCN1/C(=C/C(=O)c2ccco2)Sc2ccccc21,0%,-5%,-5%,-19%
COc1ccc(CCNC(=O)C/C(C)=N/NC(=O)COc2ccc(C)cc2Br)cc1OC,·,·,-16%,7%
CCOc1ccc(NC(=O)c2oc3ccccc3c2NC(=O)c2ccc(OC)cc2OC)cc1,4%,-17%,18µM*,23µM*
Cc1cc(-c2ccc(S(=O)(=O)N(C)c3ccc(C)c(C)c3)s2)on1,1%,5%,4.1µM*,3.3µM*
Cc1cccc(Nc2nc(-c3ccc(F)cc3)cs2)n1,7%,-3%,?,12µM*
Cc1cc(C)nc(Sc2nc(C)nc3c2oc2ccccc23)n1,0%,-11%,23µM*,?
O=C(Nc1nnc(S(=O)(=O)N2CCCCC2)s1)c1ccc(F)cc1,12%,-6%,-17%,-10%
COC(=O)c1[nH]c2cc(OC)ccc2c1NC(=O)CCN1CCSCC1,5%,-15%,9%,2%
CCOC(=O)[C@H]1[C@H]2COc3ccc(OC)cc3[C@@H]2N2C(=O)CN(Cc3ccc(F)cc3)C(=O)[C@@]12C,1%,-2%,?,?
COC(=O)C(Cc1cccc(C)n1)(c1ccccc1)c1ccccc1,·,-1%,-3%,?
COc1cc(-c2nnc(SCC(=O)c3cc(C)n(CC4CCCO4)c3C)o2)cc(OC)c1OC (configuration not stated),9%,1%,?,21µM*
O=C(Nc1nc(-c2ccccn2)cs1)C1CCCC1,9%,·,5.2µM*,2.9µM*
CCOC(=O)C1=CCC(c2cccc(C)c2)N(S(=O)(=O)c2ccc(C)cc2)C1 (configuration not stated),·,-6%,16µM*,18µM*
CCN1CCN(c2ncnc3scc(-c4ccc(OC)cc4)c23)CC1,·,-1%,-18%,-28%
CCCN1CCC(=O)N(C(CSc2ccc(Br)cc2)c2ccccc2)CC1 (configuration not stated),4%,·,·,·
